tim23-1 inh: growth inhibitors of tim23-1 mutant yeast; inhibition, % at 20 µM; 1.3% of 330,000 active; S. cerevisiae tim23-1 growth, BacTiter-Glo luminescence, 24 h;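 active = growth inhibition of the mutant yeast at or above 50%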;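 also: temperature-sensitive mutant grown at 25 °C; plate controls were DMSO-treated mutant yeast for no effect and medium wells lacking yeast for full effect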
TIM10 inh: TIM10 yeast growth inhibition; 1.4% of 330,000 active; AID 463195; S. cerevisiae TIM10 strain growth, BacTiter-Glo luminescence, 24 h; inhibition, % at 10 µM;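 active = inhibition of 40% or more at the single tested concentration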;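 also: wild-type TIM10 isogenic control strain grown at permissive 25 °C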
SUMO Mot1 rescue: inhibitors of SUMOylation pathway: yeast Mot1-301 growth rescue; 1% of 320,000 active; growth rescue, % at 18.8 µM; S. cerevisiae Mot1-301 growth rescue, ATP luminescence, 38.5C; percent above DMSO median, 100 means doubled;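 active = every valid replicate shows activation above 250% relative to neutral control wells; inactive = the rest, any valid replicate at or below 250%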;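 also: OY570 slx delta 5 strain wells were the positive control but not used for scaling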
PfHsp90 yeast 2: inhibits growth of yeast expressing Plasmodium falciparum Hsp90 | 0.32% of 310,000 active | AID 504621 | S. cerevisiae expressing PfHsp90, BacTiter-Glo ATP, 48 h; yeast lacking PDR1 and PDR3 efflux regulators | inhibition, % at 9.4 µM;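 active = every replicate shows inhibition above about 80%, whatever the replicate mean, limit read from the data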;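 also: 0% = DMSO neutral controls and 100% = 20 µM radicicol positive controls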
tim10-1 inh: inhibits growth of tim10-1 mutant yeast | S. cerevisiae tim10-1 ts strain growth, BacTiter-Glo, 24 h | inhibition, % at 20 µM | 2.2% of 330,000 active;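 active = inhibition of at least 40%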;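 also: mutant grown at 25 °C; 0% = DMSO wells with yeast and 100% = wells holding no yeast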
tim10 confirm: confirmation of TIM10 yeast growth inhibitors; shares compounds with TIM10 inh; S. cerevisiae tim10 strain growth, BacTiter-Glo luminescence, 24 h; inhibition, % at 10 µM; 63% of 4,600 active; AID 463215;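 active = inhibition of yeast growth at or above a set limit in either of two replicates at 10 µM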;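 also: this counterscreen used the strain with wild-type TIM10; 0% = yeast with DMSO and 100% = medium wells lacking yeast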
Active calls of the source: *; · = no result given. A selection: hits, their analogues and other compounds. The true share with any hit is near 4.4%.

SMILES	tim23-1 inh	TIM10 inh	SUMO Mot1 rescue	PfHsp90 yeast 2	tim10-1 inh	tim10 confirm
CCOC(=O)C1CCCN(C(=O)c2cc3cc4ccc(OC)cc4nc3o2)C1 (stereo unspecified)	35	-4	147	-17	32	·
CC(C)N(CCNC(=O)c1ccc(CS(=O)(=O)c2c(Cl)cccc2Cl)o1)Cc1ccccc1	8	5	24	1	15	·
O=C(c1ccccc1)N1N=C(C(F)(F)F)CC1(O)c1ccc(F)cc1 (stereo unspecified)	37	67*	2	3	0	23
O=[N+]([O-])c1cc([N+](=O)[O-])c2c(=Nc3ccccc3)n(-c3ccccc3)n(O)c2c1	48	50*	-9	-33	18	66*
CN1CCN(C(=O)c2c(O)c3cccc4c3n(c2=O)CCC4)CC1	8	5	·	15	4	·
Cc1cc(OCC(=O)c2cccc(C(F)(F)F)c2)n2cnnc2n1	6	11	-3	11	6	·
COc1ccccc1C1CC(c2ccccc2)=NN1C(=S)Nc1ccccc1 (stereo unspecified)	30	41*	-3	0	16	26
S=C(NCCc1ccccc1)N/N=C/c1ccc(Cl)cc1	42	41*	60	-7	12	33*
CCC(=O)NC(=S)Nc1cccc(Cl)c1N1CCCCC1	38	47*	-6	-16	37	38*
COc1ccccc1-n1cnc2c(c1=O)c1nc3ccccc3nc1n2-c1ccc(C)cc1	34	46*	-10	-11	39	21
Fc1ccc(Nc2nc(N/N=C/c3ccco3)nc(N3CCCCC3)n2)cc1	41	40*	-8	-6	13	22
CN1/C(=C/C(=O)c2cccs2)Sc2ccccc21	42	73*	-14	·	22	61*
COC(=O)[C@]1(Cc2ccccc2)N[C@H](CN(C)S(=O)(=O)c2ccc(C(C)(C)C)cc2)[C@@H]2C(=O)N(C)C(=O)[C@@H]21	-3	-16	-9	-10	-1	·
O=C(COC(=O)C1=COCCO1)Nc1cc(C(F)(F)F)ccc1Cl	12	6	-19	-26	19	·
O=C(O)/C(=C/c1ccc(Cl)c([N+](=O)[O-])c1)c1ccc(S(=O)(=O)N2CCCCC2)s1	·	·	·	-41	·	·
COc1cccc(/C(C)=N/NS(=O)(=O)c2ccc(Cl)cc2)c1	26	11	6	-3	28	·
Cc1cc(C)c(C(=O)C(C)OC(=O)Cn2cnc3c2c(=O)n(C)c(=O)n3C)cc1C (stereo unspecified)	-7	58*	-10	-23	-17	-33
COc1ccc(Cn2c(-c3ccc(C)cc3)c[n+]3ccccc23)cc1	-3	42*	-11	22	37	51*
CNc1ccc(/C=C/C(=O)c2cccc3ccccc23)cc1[N+](=O)[O-]	39	45*	2	-16	39	-9
COc1cc(C(=O)Nc2ccc(C(F)(F)F)cc2)ccc1OCC(=O)N1CCOCC1	-2	2	·	·	-11	·
Cc1cccc(-c2n[nH]c(=S)n2Cc2ccccc2)c1	23	41*	-1	-10	38	-40
Cc1nn(-c2ccccc2)c(N)c1N=Nc1ccc(Cl)cc1	12	44*	4	24	34	32*
C/C(=N\NC(=O)Cn1nc(C)c([N+](=O)[O-])c1C)c1ccco1	18	-14	-15	-12	-16	·
Cc1ccccc1C1=N/C(=C/c2cccs2)C(=O)O1	17	51*	31	·	31	15
CNc1ccc(S(=O)(=O)NCC(=O)OC(C)C(=O)N(C)Cc2ccccc2)cc1[N+](=O)[O-] (stereo unspecified)	7	1	64	-15	-3	·
SMILES	tim23-1 inh	TIM10 inh	SUMO Mot1 rescue	PfHsp90 yeast 2	tim10-1 inh	tim10 confirm
c1ccc2cc(CSCc3nc4ccccc4[nH]3)ccc2c1	48	53*	-27	29	35	-6
COc1cccc(-c2nc3ccccc3s2)c1	24	11	12	·	23	·
CC1(C(=O)N2CC3(CC(c4cccc(NC(=O)CC(c5ccccc5)c5ccccc5)c4)=NO3)C[C@@H]2C(N)=O)CC1 (stereo partly specified)	22	96*	-19	-19	-1	-20
CCC(=O)Nc1ccc(C(=O)OCc2ccccc2Cl)cc1	33	58*	-7	29	37	48*
O=[N+]([O-])c1ccccc1S(=O)(=O)NCc1ccco1	9	4	-3	-43	0	·
CCCCc1ccc(NC(=S)NCCc2ccc(F)cc2)cc1	20	42*	12	·	39	3
NNC(=S)Nc1ccc(C(F)(F)F)cc1Cl	38	44*	8	8	31	12
Cc1ccc(NC(=O)CSCC(=O)N(C)CC(=O)Nc2cccc(F)c2)cc1	19	-6	-13	19	21	·
O=C1CC(N2CCN(c3cccc(C(F)(F)F)c3)CC2)C(=O)N1c1ccccc1F (stereo unspecified)	8	22	189	29	19	·
COc1ccc(/C=C/C(=O)NCCc2c[nH]c3ccccc23)cc1OC	5	53*	8	-34	-35	9
Cc1ccc(C(O)P(=O)(OC2CCCCC2)OC2CCCCC2)cc1 (stereo unspecified)	35	40*	-5	-26	38	39*
CCS(=O)(=O)c1nc(S(=O)(=O)c2ccc(C)cc2)c(NCCN2CCOCC2)s1	-15	97*	-7	-16	-2	10
S=C(Nc1ccccc1)Nc1cc(Cl)ccc1Oc1ccccc1	46	48*	-2	5	35	-7
O=C(c1cc2sccc2n1Cc1ccc(F)cc1)N1CCN(c2nc3ccccc3s2)CC1	26	43*	17	4	32	19
Cc1cccc(C)c1NC(=O)N1CCCCCCC1	14	10	4	7	-5	·
ClCc1nc2ccccc2c2ccccc12	47	41*	-13	-6	34	38*
COC(=O)CNC(=O)CSc1nc2sccc2c(=O)n1-c1ccccc1	6	10	13	0	15	·
COc1cccc(NC(=O)CN(C)C(=O)c2ccccc2-c2nc3ccccc3s2)c1	19	-4	-31	-9	13	·
CC(C)CCN(C(=O)C1CSC2(C)CCC(=O)N12)c1c(N)n(Cc2ccccc2)c(=O)[nH]c1=O (stereo unspecified)	1	-1	-19	-9	-8	·
CCOC(=O)C1=C(N)N2C(=O)C(C)SC2=C(C(=O)OCC)C1c1ccccc1 (stereo unspecified)	22	5	17	-12	17	·
O=[N+]([O-])c1cccc(-c2noc3c2-c2nc(Cc4cccc5ccccc45)sc2CC3)c1	19	13	-10	·	1	·
CN(CC(=O)Nc1ccccc1Cl)C(=O)COC(=O)c1cc(S(=O)(=O)N(C)C)ccc1N1CCCC1	11	6	·	-6	12	·
CC(=O)Oc1cccc(N2C(=O)c3ccc(C(=O)Nc4cccnc4)cc3C2=O)c1	-5	-3	16	-5	-3	·
CCn1c(-c2cc(-c3ccccc3)sc2N)n[nH]c1=S	41	45*	11	-4	25	43*
